Our source for the PBM binding z-score values is the supplement of paper PMC6555819.

Experiment in all cases: PBM binding z-score (relative to random genomic background probes); higher = stronger binding; sequences stand for … in GC…GCGATTGACAGCGTAGAATGAAGG
For experiment [1], the system named is PPARg:RXRa DBDmut IVT, anti-RXR (DBD mutation: RXRa K156A/R161A, NR concentration 270 nM, RXRa partner concentration 90 nM). An outline of the steps: (§1)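 For binding z-scores, the reference was random background probes on custom Agilent 4×180K protein-binding microarrays. These arrays were incubated 1 h with ligand-free nuclear receptor dimers in PBS pH 7.4, 2% milk, 0.02% Triton X-100, 1 mM DTT, 0.2 mg/mL BSA and 0.4 mg/ml salmon testes DNA. Fluorescence was scanned after antibody detection of each partner (one per run) and regression-normalized.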

Experiment [2] has as its system PPARg:RXRa IVT, anti-PPARg (NR concentration 270 nM, RXRa partner concentration 90 nM). An outline of the steps: as §1
Experiment [3] concerns PPARg DBDmut:RXRa IVT, anti-PPARg (DBD mutation: PPARg1 K132A/R137A, NR concentration 270 nM, RXRa partner concentration 90 nM). An outline of the steps:
as §1

Experiment [4] concerns PPARg DBDmut IVT, anti-PPARg (DBD mutation: PPARg1 K132A/R137A, NR concentration 270 nM). An outline of the steps:
as §1

Experiment [5] deals with PPARg homodimer (NR concentration 180 nM). An outline of the steps: as §1
For experiment [6], the system named is PXR:RXRa (NR concentration 270 nM, RXRa partner concentration 90 nM). An outline of the steps:
as §1

Experiment [7] has as its system PXR homodimer (NR concentration 270 nM). An outline of the steps: as §1
Experiment [8] concerns RARa:RXR (NR concentration 270 nM, RXRa partner concentration 90 nM). An outline of the steps:
as §1

The test system of experiment [9] is RARa homodimer (NR concentration 270 nM). An outline of the steps:
as §1

In experiment [10] the test system is RARb:RXRa (NR concentration 270 nM, RXRa partner concentration 90 nM). An outline of the steps:
as §1

Experiment [11] concerns RARb homodimer (NR concentration 270 nM). An outline of the steps:
as §1

Experiment [12] has as its system RARg:RXRa (NR concentration 270 nM, RXRa partner concentration 90 nM). An outline of the steps:
as §1

Experiment [13] relates to RARg homodimer (NR concentration 270 nM). An outline of the steps: as §1
Experiment [14] has as its system RXRa DBDmut IVT, anti-RXR (DBD mutation: RXRa K156A/R161A, NR concentration 90 nM). An outline of the steps: as §1
Experiment [15] relates to RXRa homodimer (NR concentration 180 nM). An outline of the steps: as §1
Experiment [16] relates to THRa:RXRa (NR concentration 90 nM, RXRa partner concentration 90 nM). An outline of the steps:
as §1

The subject of experiment [17] is THRa homodimer (NR concentration 90 nM). An outline of the steps: as §1
Experiment [18] concerns VDR homodimer (NR concentration 270 nM). An outline of the steps: as §1

As to GCGACAGGGGCATCAGCAGGTTACCATAACTTAA, the PBM binding z-score in experiment [1] is 0.0717; in experiment [2], -0.102; in [3] it was -1.02; in experiment [4], -1.18; in experiment [5], 0.4; in experiment [6] it was 0.643. For the same sequence, the PBM binding z-score was 0.0793 in experiment [7]; 1.08 in experiment [8]; -0.68 in [9]; 1.27 in experiment [10]; 1.23 in [11]; 1.9 in [12]. The PBM binding z-score was 0.934 in experiment [13]; 0.988 in [14]; 0.871 in experiment [15]; 1.61 in experiment [16]; 0.015 in [17]; 0.188 in experiment [18].
For the sequence GCATATAGGTAATATAAGGTGAAAGTCCGATTGT, the PBM binding z-score came to 3.84 in [1]; 3.32 in experiment [2]; 1.58 in [3]; 0.946 in experiment [4]; 0.929 in experiment [5]; 0.702 in [6]. Further, the PBM binding z-score in [7] amounted to 0.375; in experiment [8], 1.78; in [9] it was 0.541; in experiment [10], 0.618; in experiment [11], 0.859; in experiment [12] it was 0.463. For the same sequence, the PBM binding z-score in experiment [13] came to 0.731; in experiment [14] it was 0.683; in experiment [15] it was 1.07; in experiment [16], 4.5; in experiment [17], 2.32; in experiment [18], 0.0802.
With GCTAGTTGGTCAGTAAAAGCTCACACACCGGTCG, the PBM binding z-score in [1] is 0.623; in [2] it was -0.0359; in experiment [3], -1.02; in experiment [4], -0.165; in experiment [5], -0.00408; in experiment [6], -0.622. Moreover, the PBM binding z-score in experiment [7] was -0.0329; in experiment [8], -0.419; in experiment [9] it was 0.154; in [10] it was 0.596; in [11], 0.375; in experiment [12], -0.0691. In addition, the PBM binding z-score is 0.0188 in experiment [13]; 0.421 in [14]; -0.0351 in [15]; -0.374 in experiment [16]; -0.166 in experiment [17]; -0.217 in experiment [18].
In the case of ATCTCTACGTAAGACTCAGTTCAGTGAAGAACGC, the PBM binding z-score in experiment [1] is -0.086; in experiment [2], 0.118; in [3] it was 0.872; in experiment [4] it was 1.57; in [5], 0.776; in experiment [6], 1.09. For the same sequence, the PBM binding z-score in [7] amounted to 1.22; in experiment [8], 0.208; in experiment [9] it was 0.199; in experiment [10] it was 0.279; in experiment [11] it was 0.71; in experiment [12], 0.107. Also, the PBM binding z-score worked out at 0.393 in [13]; 0.74 in [14]; 0.286 in experiment [15]; 0.601 in [16]; 0.378 in [17]; 1.45 in [18].
TCAAATAGGTAAATGCTAGGTGAAAGTCCGATCT: the PBM binding z-score in [1] amounted to 3.54; in [2], 2.47; in experiment [3], 0.483; in experiment [4] it was 0.699; in experiment [5], 0.99; in experiment [6] it was 0.653. In addition, the PBM binding z-score in [7] amounted to 0.443; in experiment [8] it was 1.16; in [9], 1.43; in experiment [10] it was 0.7; in [11] it was 0.514; in experiment [12], 0.401. Moreover, the PBM binding z-score in experiment [13] is 0.304; in experiment [14], 1.84; in [15], 1.06; in experiment [16] it was 1.38; in experiment [17] it was 0.625; in experiment [18] it was 0.251.
For the sequence AGCACGAGGGCAATGAGTTGATAGCACGGGTGGC, the PBM binding z-score was 1.23 in experiment [1]; 0.791 in experiment [2]; -0.0946 in experiment [3]; -0.486 in [4]; -0.285 in experiment [5]; 1.56 in experiment [6]. For the same sequence, the PBM binding z-score in [7] is 5.64; in experiment [8], 0.00535; in experiment [9] it was -0.029; in experiment [10], 2.14; in [11] it was 0.927; in [12] it was 1.16. Also, the PBM binding z-score in [13] is 1.72; in [14], 2.14; in experiment [15], 0.851; in [16], 0.817; in experiment [17], -0.487; in [18], 3.16.
On to CCGACTGGGTCATAAGGTTACCATAAGCCAGCCC, for which the PBM binding z-score stood at 5.16 in [1]; 5.58 in experiment [2]; 0.678 in [3]; 0.517 in experiment [4]; 2.93 in [5]; 2.45 in experiment [6]. For the same sequence, the PBM binding z-score in experiment [7] worked out at 0.189; in experiment [8], 4.18; in [9], 0.218; in experiment [10] it was 3.38; in [11], 3.46; in experiment [12], 4.62. In addition, the PBM binding z-score in experiment [13] came out at 3.25; in experiment [14], 0.935; in experiment [15], 3.8; in experiment [16] it was 3.13; in [17], 1.94; in experiment [18], 0.993.
For the sequence CGAACTAGGTCAGAACAGGACAGAGAAGGATGAT, the PBM binding z-score in experiment [1] turned out to be 7.13; in [2] it was 7.18; in experiment [3], 1.45; in experiment [4], 0.658; in experiment [5], 0.782; in experiment [6], 0.74. In addition, the PBM binding z-score in experiment [7] stood at 0.047; in experiment [8], 0.515; in experiment [9], 0.919; in [10], 2.88; in experiment [11], 1.89; in experiment [12] it was 2.45. Further, the PBM binding z-score in experiment [13] amounted to 3.27; in experiment [14], 0.331; in [15], 1.2; in experiment [16], 3.39; in [17] it was 0.271; in experiment [18] it was 0.244.
